An excerpt weighted towards active compounds, which were near 1.5% of everything screened.
TPT1 inh: inhibitors of Candida albicans tRNA 2'-phosphotransferase TPT1 | inhibition, % at 5 µM | recombinant caTPT1, FP RNA substrate dephosphorylation | 300,000 tested, 0.81% active;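 active means inhibition above the mean of all tested compounds plus 3 SD, set per screening campaign, cut at about 24% in these data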;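 further: plate controls were DMSO alone for no effect and ferristatin control at 100 nM for full effect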
CRFR2-BP ag: CRF-BP/CRF-R2 complex agonism; activation, % at 13.2 µM; 350,000 tested, 0.46% active; AID 588473; HEK293 CRF-R2/CRF-BP, calcium dye fluorescence (FLIPR); percent of saturating CRF peptide response;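 active means activation of at least 50%, plus an integration ratio under a set limit after plate pattern correction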;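 further: plate controls were neutral control wells without compound for no effect and CRF at EC100 for full effect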
IDE act: IDE (human) activation, cell-based. P14735. HEK cells, FAbeta-B cleavage, fluorescence polarization; 0% vehicle, 100% cell-free pure enzyme wells. activation, % at 5.96 µM. 340,000 tested, 0.073% active. AID 493087;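 active means activation above the mean of all tested compounds plus 3 SD, set per screening campaign, cut at about 17% in these data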
cardiac RTF act: increases calcium sensitivity of human cardiac regulated thin filaments. P19429+P45379. IANBD-labeled TnC RTF fluorescence at EC20 calcium; 0% EC20 calcium, 100% full calcium. activation, % at 7.2 µM. 340,000 tested, 0.24% active;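 active means activation above the mean over all tested compounds plus 3 SD, cut at about 30% in these data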;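 further: rise in fluorescence read as greater calcium sensitivity of cardiac thin filaments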
IDE inh: cellular human IDE inhibition. P14735. HEK cells, FAbetaB cleavage, fluorescence polarization. inhibition, % at 5.59 µM. 320,000 tested, 0.41% active;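 active means percent inhibition above the average of all tested compounds plus 3 SD, set per screening campaign, cut at about 16% in these data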;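 further: IDE supplied by intact live HEK cells; FP after avidin binding of uncleaved biotin substrate so inhibition keeps polarization high; 0% = DMSO wells and 100% = 60 µM reference IDE inhibitor Ii1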
RTF Ca sens inh: cardiac RTF calcium desensitization; P19429+P45379; IANBD-labeled cardiac RTF, Ca2+ fluorescence; inhibition, % at 7.15 µM; 340,000 tested, 0.12% active;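 active means inhibition above the mean inhibition of all tested compounds plus 3 SD, cut at about 17% in these data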;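 further: assay run at fixed EC70 calcium of 1.6 mM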
caTPT1 confirm: confirmation of Candida albicans TPT1 inhibitors | shares compounds with TPT1 inh | recombinant caTPT1, fluorescence polarization, RNase T1 coupled | inhibition, % at 5 µM | 2,400 tested, 74% active | AID 2149;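 active means inhibition above the primary screen limit, the mean inhibition of all tested compounds plus 3 SD, cut at about 25% in these data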
RNase T1 inh: counter-screen for TPT1 inhibitors: inhibitors of Aspergillus oryzae RNase T1; shares compounds with TPT1 inh; RNase T1 cleavage, fluorescence polarization, 1536-well; inhibition, % at 5 µM; 2,400 tested, 83% active;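 active means inhibition above the solvent-only control well mean plus 3 SD, limit set per screening run, cut at about 23% in these data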;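 further: plate controls were DMSO wells with enzyme for no effect and wells without RNase T1 for full effect; inhibitors block cleavage so intact labeled substrate keeps polarization high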
Target sequence (P00651 whole entry, looked up): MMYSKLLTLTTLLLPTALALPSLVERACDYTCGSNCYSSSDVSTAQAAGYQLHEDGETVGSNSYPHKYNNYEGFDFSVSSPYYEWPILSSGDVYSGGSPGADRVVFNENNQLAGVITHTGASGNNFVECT
* marks the source's active call; other numbers are inactive results; i = inactive; nt = not tested or not shown.

SMILES	TPT1 inh	CRFR2-BP ag	IDE act	cardiac RTF act	IDE inh	RTF Ca sens inh	caTPT1 confirm	RNase T1 inh
CN(C)c1ccc(/C=C2\CCCc3c2nc2ccccc2c3C(=O)O)cc1	25*	14	-5	2	-3	5	28*	39*
Cc1ccccc1NC(=O)CSc1cn[nH]n1	1	-2	3	1	-5	-2	nt	nt
CCCCn1c(O)c(/C=C2\C=Nc3ccccc32)c(=O)[nH]c1=O	30*	10	1	-3	0	-6	33*	43*
Cc1ccc(-n2ncc3c(NCCCN4CCCC4=O)ncnc32)c(C)c1	-2	-1	0	2	1	-9	nt	nt
Cc1nn(C(C)C(=O)N2CCCC2)c(=O)c2nn(-c3ccccc3)c(C)c12 (stereo not given)	0	0	4	-5	-4	6	nt	nt
O=C(COC(=O)/C=C/c1cccc(Cl)c1)Nc1ccc(N2CCOCC2)cc1	nt	-1	1	0	1	-8	nt	nt
Cc1cc(C)c(C(CC(=O)c2cccs2)C(C#N)C#N)c(C)c1 (stereo not given)	1	8	6	0	1	7	nt	nt
Cc1[nH]c2ccccc2c1/C=C/C(=O)c1ccncc1	76*	23	3	1	11	-9	77*	87*
CCOc1cc(/C=C2\SC(=O)N(c3ccc(O)cc3)C2=O)ccc1O	70*	5	-22	4	14	-11	74*	77*
CC(=Nc1ccc(C)cc1C)c1sc2ccccc2c1O	55*	31	-10	9	6	-8	79*	94*
CSc1ccc(C2NC(=O)c3c(sc4c3CCN(C)C4)N2)cc1 (stereo not given)	105*	45	-16	22	11	-37	97*	101*
Cc1cc(C)c2c(N)c(C(=O)NN)sc2n1	1	4	-3	5	0	-10	nt	nt
COc1ccc(CNC(=O)CN(c2cccc(OC)c2)S(C)(=O)=O)cc1	76*	-1	0	1	10	-1	2	6
COC(=O)Cc1cc(=O)oc2cc(OC)ccc12	0	1	8	4	5	-2	nt	nt
O=C1/C(=C\c2ccco2)SC(=S)N1c1ccc(O)cc1	6	-1	0	0	1	-9	nt	nt
Cc1ccc(C)c(N(CC(=O)N/N=C/c2ccc(-c3ccc([N+](=O)[O-])cc3)o2)S(=O)(=O)c2ccccc2)c1	41*	15	5	7	-3	0	51*	61*
CCOc1ccc(N2C(=O)S/C(=C\c3ccc(O)c(OCC)c3)C2=O)cc1	46*	5	-4	2	3	2	58*	60*
COC(=O)C1CC(=O)c2ccsc2C1 (stereo not given)	64*	1	-5	-4	7	-6	1	4
COc1cc(/C=C2\SC(c3ccc(C)cc3)=NC2=O)cc(OC)c1O	48*	0	-18	-24	2	-4	67*	79*
COc1ccc(-c2cc3ncnc(Cl)c3s2)cc1	13	5	-4	-3	6	3	nt	nt
Cc1ccc(NC(=O)CSc2nc(=O)n(CCCN3CCOCC3)c3c2CCCC3)c(C)c1	66*	3	2	3	4	-1	3	4
COc1ccc(CCNc2nc3ccccc3n3nnnc23)cc1OC	-12	7	6	7	4	-15	nt	nt
COc1ccccc1/C=C/C1=NC(=C\C=C/c2ccccc2)/C(=O)O1	74*	23	0	2	-6	1	119*	122*
CCOc1ccc(CCNC(=O)COC(=O)c2cc(OC)cc(OC)c2)cc1OCC	2	0	-7	0	2	-1	nt	nt
Cc1ccc(S(=O)(=O)NN2C(=O)/C(=C/c3cccn3C)SC2=S)cc1	57*	nt	nt	nt	-12	nt	60*	74*
SMILES	TPT1 inh	CRFR2-BP ag	IDE act	cardiac RTF act	IDE inh	RTF Ca sens inh	caTPT1 confirm	RNase T1 inh
Cc1sc2nc(CSc3nc4ccccc4c(=O)n3CCCN3CCOCC3)[nH]c(=O)c2c1C	57*	19	-5	2	1	-20	67*	77*
CCOC(=O)Cn1c(=O)c(-c2ccccc2N)nc2ccccc21	2	0	4	-2	-4	-8	nt	nt
CN(C)c1ccc(N/C=C/C(=O)c2ccc(F)cc2)cc1	36*	0	6	0	-2	-3	49*	59*
COc1ccc(S(=O)(=O)N2CCCC2CNC(=O)C(=O)Nc2cccc(F)c2)cc1 (stereo not given)	-1	0	-7	11	-2	-12	nt	nt
Cc1ccc2ccc(C(Nc3ccccn3)c3ccccc3)c(O)c2n1 (stereo not given)	-6	-1	7	-1	3	-1	nt	nt
O=C(CS(=O)c1ccc(Br)cc1)N1CCOCC1 (stereo not given)	-1	0	3	-3	-5	-3	nt	nt
O=C(NCc1ccc(F)cc1)C1CC(=O)N(C2CCCCCCC2)C1 (stereo not given)	-3	-1	3	1	5	-3	nt	nt
CCOC(=O)C1=C(O)CSC1=Nc1ccccc1	27*	-1	-1	2	3	-9	21	27*
O=C(O)CCCN1C(=O)/C(=C/c2ccc(-c3nc4ccccc4s3)o2)SC1=S	48*	-1	0	-6	3	-3	95*	103*
O=C(N/N=C/C=C\c1ccccc1[N+](=O)[O-])c1cccs1	-3	0	4	-3	6	-9	nt	nt
C[C@@H]1CN([C@@H](C)CO)C(=O)CCCn2nncc2CO[C@H]1CN(C)C(=O)c1ccncc1	nt	0	nt	nt	nt	nt	nt	nt
C=CCNC(=O)CSc1nnc(-c2cccc(S(=O)(=O)N3CCOCC3)c2)o1	nt	-1	nt	nt	nt	nt	nt	nt
CCOc1ccc(C(C)NC(=O)c2cc(=O)[nH]c3ccccc23)cc1OCC (stereo not given)	0	-1	3	-1	-4	1	nt	nt
COc1ccc(OC)c(/C=C2\Oc3cc(OCC(=O)N4CCC[C@H]4C(=O)O)ccc3C2=O)c1	16	4	-1	7	8	-8	nt	nt
CN(C)c1ccc(/C=C/c2nc3ccccc3s2)cc1	111*	65*	-4	6	14	-12	113*	114*
COc1ccc(S(=O)(=O)NCC2CCC(C(=O)NCCCN3CCCC3=O)CC2)cc1 (stereo not given)	1	0	6	1	5	4	nt	nt
c1ccc(-c2ccccc2OCCCCN2CCCCC2)cc1	51*	-1	4	-3	0	1	4	9
O=C(O)Cc1sc(Nc2ccc(F)cc2)nc1-c1cccs1	68*	0	-4	-3	7	-3	49*	63*
O=C(COC(=O)C1CCN(S(=O)(=O)c2ccccc2)CC1)NC(=O)c1ccc(OC(F)F)cc1	2	0	1	3	-1	-7	nt	nt
